Consider 60 compounds from PubChem BioAssay AID1851 (National Center for Advancing Translational Sciences (NCATS), 2009).

The campaign covered roughly 16,000 compounds. About 5,800 (36%) were called active. Inconclusive results (about 23%) are left out. The list shows a part of the results. Values without a mark were called inactive. Calls follow the shape of the dose curve; as a rule, active = well fitted curve in the direction sought with a large enough effect; inconclusive = small, poorly fitted or top-dose-only effect, or effect the other way; inactive = no such curve, though single readings can be large or run the other way.
% is scaled to controls: 0 for no effect and ±100 for the full control effect.

Sequence of Cytochrome P450 2C19 (Homo sapiens) (P33261 whole entry, looked up): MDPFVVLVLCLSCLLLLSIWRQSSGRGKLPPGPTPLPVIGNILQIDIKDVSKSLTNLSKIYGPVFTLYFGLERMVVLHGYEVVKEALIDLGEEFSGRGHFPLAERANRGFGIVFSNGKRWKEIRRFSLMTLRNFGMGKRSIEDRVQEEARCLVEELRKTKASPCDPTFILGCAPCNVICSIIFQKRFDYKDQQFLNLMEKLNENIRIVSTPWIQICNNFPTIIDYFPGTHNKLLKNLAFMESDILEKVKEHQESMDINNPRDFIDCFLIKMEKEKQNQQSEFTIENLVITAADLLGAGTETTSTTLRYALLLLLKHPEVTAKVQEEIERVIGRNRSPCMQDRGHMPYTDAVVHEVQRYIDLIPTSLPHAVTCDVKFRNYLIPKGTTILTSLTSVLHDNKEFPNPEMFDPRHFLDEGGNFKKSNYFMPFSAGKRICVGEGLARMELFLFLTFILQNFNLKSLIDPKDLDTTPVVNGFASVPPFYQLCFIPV

This assay has as its target Cytochrome P450 2C19 (Homo sapiens) (UniProt P33261). Briefly: Cytochrome panel assay with activity outcomes. The conditions noted are these: recombinant CYP, pro-luciferin dealkylation, luminescence, p450-cyp2c19; series mostly up to 57.1 µM.
As a reminder, the AC50 is the midpoint of the concentration-response curve, whichever way the signal moves. In the case of `Cc1nc2cnc(N(C)C)nc2n(C)c1=O`, the AC50 result was “inactive”.

As for `Clc1ccc2c(N3CCC(CCC4CCN(c5ncnc6cc(Cl)ccc56)CC4)CC3)ncnc2c1`, the activity, negative = inhibition was -1.06% [at 11.4 µM].

Regarding `Cc1cc(Cc2cc(C)cc(C(C)(C)C)c2O)c(O)c(Cc2cc(C)cc(C(C)(C)C)c2O)c1`, the AC50 is 3.16 µM (active).

On to `CCn1nc(C)c(NC(=O)/C=C/c2cnn(C)c2C)c1C`, for which the AC50 entry was “inactive”.

Consider `Cn1ncc2c(NCCc3ccccc3)nc(Cl)nc21`, for which the concentration at half-maximal activity (AC50) was 0.126 µM (active).

`c1ccc(NN(Cc2cnccn2)c2ccccc2)cc1`: the AC50 is 2 µM (active).

Consider `CCNc1ncc2nc(-c3ccc(Cl)cc3)c(=O)n(Cc3cccc(OC)c3)c2n1`, for which the AC50 result was “inactive”.

Take `Cn1c(=O)c(CCc2ccccc2)nc2cnc(Nc3ccccc3)nc21`: the AC50 is 15.8 µM (active).

For `COc1ccc(C(=O)N2CCC3(CC2)CN(c2ccncc2)C3)cc1`, the AC50 result was “inactive”.

Consider `N#CCSc1nc2ccc(N3CCCCC3)cc2c(=O)n1Cc1ccccc1`, for which the AC50 is 7.94 µM (active).

Consider `COC(=O)C/C=C\[C@@H](C)[C@@H](/C=N\O[C@@H](C)CN1CCCc2nc(C)c(C)cc21)NS(=O)(=O)c1ccc(C)cc1`, for which the activity, negative = inhibition is -27.4% [at 11.4 µM].

On to `CN1CCN(CN2C(=O)C3C4C=CC(C3C2=O)C2C3C(=O)N(CN5CCN(C)CC5)C(=O)C3C42)CC1` (stereo not given), for which the activity, negative = inhibition is 27.4% [at 11.4 µM].

With `O=c1c(-c2cccc(Cl)c2)nc2cncnc2n1C1CC1`, the AC50 result is “inactive”.

`CC1CCN(c2ccccc2NC(=S)NC(=O)c2cccs2)CC1`: the AC50 was 8.91 µM (active).

In the case of `Nc1ncnc2c1c(-c1ccc(Oc3ccccc3)cc1)cn2C1CCCC1`, the AC50 was 25.1 µM (active).

For the compound `CC(C)CCN1C(=O)c2ccc(-c3nc4ccccc4c(=O)o3)cc2C1=O`, the AC50 is 14.1 µM (active).

Turning to `O=[N+]([O-])c1ccc(Nc2nc(N/N=C\c3ccc4c(c3)OCO4)nc(N3CCCCC3)n2)cc1`, the AC50 is 2.24 µM (active).

`COc1ccc2[nH]cc(CCNc3ncncc3-c3c(C)noc3C)c2c1`: the AC50 was 3.16 µM (active).

For the compound `Cc1ccccc1CS(=O)(=O)Cc1ccc(C(=O)NCc2cccnc2)o1`, the AC50 was 3.55 µM (active).

`Cn1c(=O)c2c(ncn2C[C@@H](O)CO)n(C)c1=O`: the AC50 entry is “inactive”.

As for `Cn1cc(-c2nc3cnc(Oc4ccccc4)nc3n(C3CC3)c2=O)c2ccccc21`, the AC50 result was “inactive”.

As for `Cc1cc2nc(C3CCCN(C(=O)NCc4ccccc4)C3)[nH]c2cc1C` (stereo not given), the AC50 is 20 µM (active).

Turning to `COc1ccc(CNC(=O)/C=C/c2ccc(OCCCF)cc2)cc1`, the AC50 entry was “inactive”.

Regarding `FC(F)(F)c1cccc(N2CCN(CC3CC4C=CC3C4)CC2)c1` (stereo not given), the AC50 was 8.91 µM (active).

For `O=C1CCCC=C1[C@@H](O)COCc1ccccc1`, the activity, negative = inhibition is -32.2% [at 11.4 µM].

For `CC(=O)N1CCC[C@@]2(CCN(c3ccncc3)C2)C1`, the AC50 entry is “inactive”.

On to `O=C(Nc1ccccc1-c1nc2ccccc2[nH]1)c1ccc(S(=O)(=O)N2CCCCC2)cc1`, for which the AC50 was 2.51 µM (active).

With `COc1cc(C(=O)NCc2cccc3ccccc23)cc(Cl)c1OC`, the AC50 was 3.16 µM (active).

With `CCCCN1CCC(n2c(=O)[nH]c3ccccc32)CC1`, the AC50 result is “inactive”.

Turning to `CN1/C(=C\C(=O)COC(=O)Cn2nnc(-c3ccccc3)n2)C(C)(C)c2ccccc21`, the AC50 is 11.2 µM (active).

`O=C(O)[C@H](CCc1ccccn1)c1ccccc1`: the activity, negative = inhibition is 9.85% [at 11.4 µM].

In the case of `Cc1cccc(CN(C)CCc2ccccn2)c1`, the concentration at half-maximal activity (AC50) is 15.8 µM (active).

On to `Cc1c(N(C)C)c(=O)n(-c2ccccc2)n1C`, for which the activity, negative = inhibition is -8.86% [at 25.6 µM].

Regarding `O=c1c(CCc2ccccc2)nc2cncnc2n1Cc1ccc(F)cc1`, the half-maximal activity concentration (AC50) is 6.31 µM (active).

For `Clc1ccccc1-c1nccc(-n2ccnc2)n1`, the AC50 was 2.51 µM (active).

In the case of `CCOC(=O)c1cccc(NC(=O)COc2ccc([N+](=O)[O-])cc2)c1`, the AC50 is 3.55 µM (active).

In the case of `Cc1ccc(C2CC2C(=O)NN)cc1` (stereo not given), the AC50 was 3.55 µM (active).

Take `COc1ccc(Sc2ccc(NC(=O)c3ccccc3Cl)cc2C#N)cc1`: the AC50 was 2.82 µM (active).

As to `COc1ccc2[nH]cc(CCNc3nc(-c4ccoc4)nc4ccccc34)c2c1`, the AC50 was 1.58 µM (active).

Consider `O=S(=O)(c1ccccc1)N1CCC2(CCN(c3ncccn3)CC2)CC1`, for which the AC50 result is “inactive”.

Consider `COc1cccc(NC(=O)C2c3cc(OC)c(OC)cc3C(=O)N(C)C2c2cccnc2)c1` (stereo not given), for which the AC50 entry is “inactive”.

Consider `CSc1nc2c(c(=O)[nH]1)C(c1ccncc1)C(C(=O)OC(C)C)=C(C)N2` (stereo not given), for which the AC50 is 1.12 µM (active).

Consider `O=C(CN(CC1CCCO1)C(=O)CNS(=O)(=O)c1ccc(Cl)cc1)NCCc1ccccc1` (stereo not given), for which the AC50 was 31.6 µM (active).

Consider `Cc1cnc(CNc2cc(-c3ccccc3Cl)ncn2)cn1`, for which the AC50 result is “inactive”.

As for `CN(Cc1n[nH]c(=S)n1C)S(=O)(=O)c1ccccc1`, the AC50 entry is “inactive”.

Turning to `O=c1c(-c2ccc(F)cc2)nc2cnc(Nc3ccccc3)nc2n1Cc1cccs1`, the AC50 entry is “inactive”.

As to `C[C@@H]1O[C@H](O[C@@H]2[C@H](C)O[C@H](O[C@@H]3[C@H](C)O[C@H](O[C@H]4CC[C@]5(C)[C@@H](CC[C@@H]6[C@H]5C[C@@H](O)[C@]5(C)[C@@H](C7=CC(=O)OC7)CC[C@]65O)C4)C[C@@H]3O)C[C@@H]2O)C[C@H](O)[C@@H]1O`, the AC50 entry is “inactive”.

Consider `CN(Cc1ccco1)c1ncnc2ccc(-c3cccnc3)cc12`, for which the AC50 was 7.94 µM (active).

In the case of `Cc1nc2ncnn2c(C)c1CCC(=O)Nc1ccc(S(=O)(=O)N2CCCCCC2)cc1`, the AC50 result was “inactive”.

For the compound `COc1ccc2nccc(SCC(=O)O)c2c1`, the activity, negative = inhibition is -14.8% [at 11.4 µM].

Consider `O=C(O)CCNc1ncnc2nc[nH]c12`, for which the activity, negative = inhibition was 35.9% [at 11.4 µM].

With `N#CCCn1c(=O)c(CCc2ccccc2)nc2cnc(Nc3ccccc3)nc21`, the AC50 result is “inactive”.

In the case of `CC(=O)N1CCC2(CCCN(c3ncccn3)C2)CC1`, the AC50 entry is “inactive”.

Consider `Cc1nc(N=Nc2ccc(S(=O)(=O)O)cc2S(=O)(=O)O)c(COP(=O)(O)O)c(C=O)c1O`, for which the AC50 result was “inactive”.

Take `CN(C)CN1C(=O)S/C(=C2/C(=O)N(CN(C)C)c3ccccc32)C1=O`: the activity, negative = inhibition was 21.4% [at 11.4 µM].

For `O=C(NNC(=O)c1ccccc1O)c1ccc(Cl)cc1`, the AC50 entry is “inactive”.

As to `O=C(O)[C@@H]1CCCN1Cc1ccc2c(c1)OCO2`, the activity, negative = inhibition was 14.1% [at 11.4 µM].

In the case of `COc1ccccc1/C=C/C(=O)c1ccc(Cl)cc1`, the half-maximal activity concentration (AC50) is 2.24 µM (active).

With `Cc1cc(NC(=O)CCCC(=O)OCC(F)(F)C(F)F)cc(C)c1C(=O)O`, the AC50 entry is “inactive”.

In the case of `Cc1cnc(CNc2ccnc(-c3ccccc3C(F)(F)F)n2)cn1`, the AC50 entry is “inactive”.
